# Where “and” joins values, the source holds several entries; their conditions need not be identical. Equal entries are not always repeated. Results filed as inconclusive are left out. Entries that show only a call come without a potency. Unmarked numbers belong to inactive results. Calls of active or inactive are those of the source. Unless noted, the call rests on the fitted dose curve; in most records, active means well fitted curve in the direction sought with a large enough effect; inconclusive means small, poorly fitted or top-dose-only effect, or another doubt; inactive means no such curve, though single readings can be large; an effect the other way counts as inactive or inconclusive.
# How the values were obtained:
# [1] = molecular target: Cellular tumor antigen p53 (Homo sapiens) (UniProt P04637); experiment: Primary qHTS for small molecule compounds that upregulate eGFP-tagged delta133p53alpha (in N-terminal) cells. (AID 2060322); settings: NCI-H358 eGFP-delta133p53alpha fluorescence, 24 h; activation: active compounds read high; further: series mostly up to about 56 µM; nearly all actives have a fitted effect of over 75% in size
# Method in brief: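 NCI-H358 cells pre-induced 24 h with 10 ng/ml doxycycline to express N-terminal eGFP-delta133p53alpha, then dosed 24 h at 37C without doxycycline; fixed, Hoechst-stained, GFP intensity by laser scanning cytometry, normalized to DMSO (0%) and 57.5 uM 5-azacytidine (100%).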
# [2] = molecular target: Cellular tumor antigen p53 (Homo sapiens) (UniProt P04637); experiment: Primary qHTS for small molecule compounds that upregulate eGFP-tagged delta133p53alpha (in C-terminal) cells. (AID 2060324); further: potency means the concentration at half of the fitted maximal effect
# Method in brief: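 NCI-H358 cells pre-induced 24 h with 100 ng/ml doxycycline to express delta133p53alpha-eGFP, then dosed in doxycycline-free medium for 24 h at 37C. Fixed, Hoechst-stained; GFP intensity by laser scanning cytometry, normalized to DMSO wells.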
# [3] = molecular target: Aldehyde dehydrogenase, mitochondrial (Homo sapiens) (UniProt P05091); experiment: qHTS for Inhibitors of the Aldehyde Dehydrogenase Family (ALDH2) Validation screens (AID 2061302; active means well fitted inhibition curve with a large enough effect; title and protocol of this record describe different tests)
# [4] = molecular target: Aldehyde dehydrogenase, mitochondrial (Homo sapiens) (UniProt P05091); experiment: qHTS for Inhibitors of the Aldehyde Dehydrogenase Family (ALDH2) Confirmatory screens (AID 2061303; active means well fitted inhibition curve with a large enough effect; title and protocol of this record describe different tests; further: nearly all actives have a fitted effect of over 45% in size)
# [5] = qHTS for Inhibitors of the Aldehyde Dehydrogenase Family (ALDH1A2, ALDH1A3, ALDH2, ALDH3A1) (AID 2061307); further: nearly all actives have a fitted effect of over 50% in size; on potency: test system not described further here; potency means the concentration at half of the fitted maximal effect
# [6] = molecular target: Retinaldehyde dehydrogenase 3 (Homo sapiens) (UniProt P47895); experiment: qHTS for Inhibitors of the Aldehyde Dehydrogenase Family (ALDH1A3) Confirmatory screens (AID 2061311); further: nearly all actives have a fitted effect of over 60% in size; further: potency means the concentration at half of the fitted maximal effect
# [7] = molecular target: Retinaldehyde dehydrogenase 3 (Homo sapiens) (UniProt P47895); experiment: qHTS for Inhibitors of the Aldehyde Dehydrogenase Family (ALDH1A3) Validation screen (AID 2061312); further: nearly all actives have a fitted effect of over 45% in size
# [8] = molecular target: Retinaldehyde dehydrogenase 3 (Homo sapiens) (UniProt P47895); experiment: qHTS for Inhibitors of the Aldehyde Dehydrogenase Family (ALDH1A3) Primary screen (AID 2061315)
# [9] = molecular target: Retinal dehydrogenase 2 (Homo sapiens) (UniProt O94788); experiment: qHTS for Inhibitors of the Aldehyde Dehydrogenase Family (ALDH1A2) Confirmation screens (AID 2061314); further: nearly all actives have a fitted effect of over 65% in size
# [10] = molecular target: Aldehyde dehydrogenase 1A1 (Homo sapiens) (UniProt P00352); experiment: qHTS for Inhibitors of the Aldehyde Dehydrogenase Family (ALDH1A1) Confirmatory screens (AID 2061316); further: nearly all actives have a fitted effect of over 65% in size
# [11] = molecular target: Aldehyde dehydrogenase, mitochondrial (Homo sapiens) (UniProt P05091); experiment: qHTS for Inhibitors of the Aldehyde Dehydrogenase Family (ALDH2) Primary screen (AID 2061308); further: nearly all actives have a fitted effect of over 55% in size
# [12] = BET inhibitor-based combinations targeting novel dependencies in MECOM-rearranged (r) AML: SET-2 cell line (AID 2202231); settings: SET-2 AML cells viability, CellTiter-Glo luminescence, 48 h; viability: active compounds read low, series mostly up to about 46 µM; further: nearly all actives have a fitted effect of over 35% in size
# Method in brief: (§1)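 Readout: CellTiter-Glo luminescence. Exposure: 48 h, 11 concentrations, 500 cells/well. Metric: AUC and within-line Z-AUC after DMSO/empty-well normalization.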
# [13] = BET inhibitor-based combinations targeting novel dependencies in MECOM-rearranged (r) AML: OCI-AML3 cell line (AID 2202232); settings: Potency: OCI-AML3 viability; further: series mostly up to about 46 µM; nearly all actives have a fitted effect of over 35% in size
# Method in brief: as §1
# [14] = BET inhibitor-based combinations targeting novel dependencies in MECOM-rearranged (r) AML: MV-4-11 cell line (AID 2202233); further: nearly all actives have a fitted effect of over 45% in size
# Method in brief: (§2)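 Seeding density was 500 cells/well, and drug exposure lasted 48 hr under standard culture conditions. Read-out used CellTiter-Glo reagent with a 15 min room-temperature incubation before luminescence measurement; AUC and Z-AUC summarize the normalized responses.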
# [15] = BET inhibitor-based combinations targeting novel dependencies in MECOM-rearranged (r) AML: HNT-34 cell line (AID 2202234); further: nearly all actives have a fitted effect of over 35% in size
# Method in brief: as §2
# [16] = BET inhibitor-based combinations targeting novel dependencies in MECOM-rearranged (r) AML: UCSD-AML1 cell line (AID 2202235); further: series mostly up to about 46 µM; nearly all actives have a fitted effect of over 40% in size
# Method in brief: as §2
# [17] = BET inhibitor-based combinations targeting novel dependencies in MECOM-rearranged (r) AML: AML-191 cell line (AID 2202236; further: nearly all actives have a fitted effect of over 35% in size)
# Method in brief: as §1
# [18] = BET inhibitor-based combinations targeting novel dependencies in MECOM-rearranged (r) AML: AML-194 cell line (AID 2202237; further: nearly all actives have a fitted effect of over 40% in size)
# Method in brief: as §1
# Cellular tumor antigen p53 (Homo sapiens), sequence (P04637 whole entry, looked up): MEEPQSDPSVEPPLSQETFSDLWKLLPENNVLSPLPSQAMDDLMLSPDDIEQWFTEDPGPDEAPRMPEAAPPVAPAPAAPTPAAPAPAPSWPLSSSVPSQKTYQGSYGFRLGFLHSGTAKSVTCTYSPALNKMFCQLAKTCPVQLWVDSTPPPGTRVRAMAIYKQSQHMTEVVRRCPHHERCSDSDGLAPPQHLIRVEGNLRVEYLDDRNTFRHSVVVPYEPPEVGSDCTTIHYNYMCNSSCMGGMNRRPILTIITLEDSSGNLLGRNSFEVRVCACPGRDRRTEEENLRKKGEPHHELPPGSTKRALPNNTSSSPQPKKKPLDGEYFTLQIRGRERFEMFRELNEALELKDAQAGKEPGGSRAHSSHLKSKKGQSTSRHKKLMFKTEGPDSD
smiles,measurement,setting,value
Nc1nc2c(cnn2CCc2ccccc2)c2nc(-c3ccco3)nn12,activation,[1],-28.5%
same,Potency,[2],inactive
same,Potency,[3],inactive
CSc1ccc2c(c1)C(N1CCN(C)CC1)Cc1ccccc1S2 (configuration not stated),activation,[1],48%
same,Potency,[2],inactive
same,Potency,[3],inactive
Cc1cccc(C(=O)NCN2CCN(c3ccccc3C#N)CC2)c1,activation,[1],-16.7%
same,Potency,[2],inactive
same,Potency,[3],inactive
CN(CCCOc1ccc(Cc2ccccc2)cc1)CCC(=O)O,activation,[1],-0.922% and -7.16%
same,Potency,[2],inactive
same,Potency,[3],inactive
same,Potency,[4],inactive
same,Potency,[5],inactive
same,Potency,[6],inactive
same,Potency,[7],inactive
same,Potency,[8],inactive
Nc1ncnc2c1ncn2C1CCCC1,activation,[1],-5.11%
same,Potency,[2],inactive
same,Potency,[3],inactive
Oc1cc2c(cc1O)CN(C(=S)NCCc1ccc(Cl)cc1)CCC2,activation,[1],-14.7%
same,Potency,[2],inactive
same,Potency,[3],inactive
CCCC[C@@]1(C2CCCC2)Cc2cc(OCC(=O)O)c(Cl)c(Cl)c2C1=O,activation,[1],-7.36%
same,Potency,[2],inactive
same,Potency,[3],inactive
CN1C2CCC1CC(OC(=O)C(O)c1ccccc1)C2 (configuration not stated),activation,[1],8.16%
same,Potency,[2],inactive
same,Potency,[3],inactive
CN1CCN(CCCN2c3ccccc3Sc3ccc(Cl)cc32)CC1,activation,[1],23.2% and -10.9% and -6.59%
same,Potency,[2],inactive
same,Potency,[3],inactive
Nc1ccn([C@H]2O[C@H](CO)[C@@H](O)C2(F)F)c(=O)n1,activation,[1],7.37%
same,Potency,[2],inactive
same,Potency,[3],inactive
CCN(CC)CCOC(=O)c1cc(Cl)c(N)cc1OC,activation,[1],-18.7%
same,Potency,[2],inactive
same,Potency,[3],inactive
CCCn1cnc2c1c(=O)n(CCCCC(C)=O)c(=O)n2C,activation,[1],0.837% and -17.3%
same,Potency,[2],inactive
same,Potency,[3],inactive
same,Potency,[4],inactive
same,Potency,[5],inactive
same,Potency,[6],inactive
same,Potency,[7],inactive
same,Potency,[9],inactive
same,Potency,[10],inactive
NCCCNCCCCNCCCN,activation,[1],-8.4%
same,Potency,[2],inactive
same,Potency,[3],inactive
CCCN(CCc1ccccc1)C1CCc2c(O)cccc2C1 (configuration not stated),activation,[1],-29.6%
same,Potency,[2],inactive
same,Potency,[3],inactive
Cc1cccc(C#Cc2ccccc2)n1,activation,[1],-6.63% and 22.8%
same,Potency,[2],inactive
same,Potency,[3],inactive
NCCC1CCCC(CCN)N1 (configuration not stated),activation,[1],10.3%
same,Potency,[2],inactive
same,Potency,[3],inactive
C[C@](Cc1ccc(O)c(O)c1)(NN)C(=O)O,activation,[1],-15.4%
same,Potency,[2],inactive
same,Potency,[3],inactive
Cc1cccc(/C=C/c2ccccc2)n1,activation,[1],-2.77%
same,Potency,[2],inactive
same,Potency,[3],inactive
CN(C)CCCc1cc(C(=O)Nc2ccc(-c3ccncc3)cc2)ccc1O,activation,[1],-14.9%
same,Potency,[2],inactive
same,Potency,[3],inactive
CN1CCc2cccc3c2C1Cc1ccc(O)c(O)c1-3 (configuration not stated),activation,[1],49.9%
same,Potency,[2],inactive
same,Potency,[3],inactive
c1cnc(N2CCN(Cc3ccc4c(c3)OCO4)CC2)nc1,activation,[1],8.37% and 9.57%
same,Potency,[2],inactive
same,Potency,[3],inactive
OCCN1CCN(CCCN2c3ccccc3C=Cc3ccccc32)CC1,activation,[1],-10.7% and -5.62%
same,Potency,[2],inactive
same,Potency,[3],inactive
N.N.O=C(O)C1(C(=O)O)CCC1.[Pt+2],activation,[1],-8.5%
same,Potency,[2],inactive
same,Potency,[3],inactive
COc1ccccc1CNCCCCCCNCCCCCCCCNCCCCCCNCc1ccccc1OC,activation,[1],-23.6%
same,Potency,[2],inactive
same,Potency,[3],inactive
NC(C(=O)N[C@@H]1C(=O)N2C(C(=O)O)=C(Cl)CS[C@H]12)c1ccccc1 (some centres not stated),activation,[1],6.44%
same,Potency,[2],inactive
same,Potency,[3],inactive
Brc1ccc([C@H]2CN3CCSC3=N2)cc1,activation,[1],-4.33% and 7.97%
same,Potency,[2],inactive
same,Potency,[3],inactive
same,Potency,[4],inactive
same,Potency,[5],inactive
same,Potency,[6],inactive
same,Potency,[7],inactive
same,Potency,[9],inactive
same,Potency,[8],inactive
same,Potency,[10],inactive
c1cc(CN2CCCCC2)cc(OCCCNc2nc3ccccc3s2)c1,activation,[1],20.9% and -10.6%
same,Potency,[2],inactive
same,Potency,[3],inactive
OCCN1CCN(CC/C=C2/c3ccccc3Sc3ccc(C(F)(F)F)cc32)CC1,activation,[1],-48.7%
same,Potency,[2],inactive
same,Potency,[3],inactive
CN1CCc2ccccc2Cc2[nH]c3ccccc3c2CC1,activation,[1],-5.31%
same,Potency,[2],26.9 µM (active)
same,Potency,[3],inactive
O=c1[nH]c(=S)[nH]c(-c2ccccc2)c1Cc1c(O)ccc2ccccc12,activation,[1],-41.1%
same,Potency,[2],inactive
same,Potency,[3],inactive
O=C(CCCN1CCC(O)(c2cccc(C(F)(F)F)c2)CC1)c1ccc(F)cc1,activation,[1],13.4% and 14.3%
same,Potency,[2],inactive
same,Potency,[3],inactive
C1CCc2nnnn2CC1,activation,[1],-8.09%
same,Potency,[2],inactive
same,Potency,[3],inactive
COCCOc1cc2ncnc(Cl)c2cc1OCCOC,activation,[1],-22.2%
same,Potency,[2],inactive
same,Potency,[3],inactive
O=c1ccc2c(OCCCCc3ccccc3)c3ccoc3cc2o1,activation,[1],-37.4%
same,Potency,[2],inactive
same,Potency,[3],inactive
same,Potency,[5],1.12 µM (active)
same,Potency,[6],12.6 µM (active)
CC(C)NCC(O)COc1cccc2[nH]ccc12 (configuration not stated),activation,[1],-9.6% and -5.67% and -6.98%
same,Potency,[2],inactive
same,Potency,[3],inactive
same,Potency,[11],inactive
same,Potency,[7],inactive
same,Potency,[8],inactive
CCc1ccc(/C=C2/SC(=S)NC2=O)cc1,activation,[1],-0.0291%
same,Potency,[2],inactive
same,Potency,[3],inactive
same,Potency,[5],inactive
same,Potency,[6],inactive
same,Potency,[7],inactive
same,Potency,[9],inactive
same,viability,[12],89.4%
same,Potency,[13],inactive
same,Potency,[14],inactive
same,Potency,[15],inactive
same,Potency,[16],inactive
same,Potency,[17],inactive
same,Potency,[18],inactive

# Source: PubChem BioAssay (NCATS)
